High-throughput results (PubChem)
Only a selection was taken, and hits are over-represented in it overall.
LmPK inh: LmPK (Leishmania mexicana) enzyme inhibition; hit rate 0.37% among 290,000; Potency, µM (series often up to 57.5 µM), for the others: top-dose activity change, negative = inhibition, actives largely listed as inhibitors; purified LmPK, Kinase-Glo ATP luminescence, 1 h; Q27686; note: potency is the fitted concentration of half-maximal effect; % is set by controls: 0 for no effect and ±100 for the full control effect
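qHTS format; LmPK 0.1 nM; substrates PEP 0.5 mM and ADP 0.1 mM. One-hour room-temperature incubation, then coupled luciferase luminescence; 0.5 nM enzyme wells mark activation.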
TbPYK inhibitor: blocks Trypanosoma brucei pyruvate kinase; Potency, µM (doses to about 76.8 µM), for inactives: at the top dose activity, negative = inhibition, most hits filed as inhibitors; TbPYK enzyme, Kinase-Glo Plus ATP luminescence, 45 min; AID 624173; Q57TT1; hit rate 0.12% among 410,000; note: potency is the fitted concentration of half-maximal effect; % is set by controls: 0 for no effect and ±100 for the full control effect; nearly all actives have a fitted effect of over 50% in size
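T. brucei PYK with substrate was exposed to pin-transferred compounds across a concentration series, then started with 130 uM ADP (final). After 45 min at room temperature, Kinase-Glo Plus luminescence was read, normalized and curve-fitted.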
FBPA Giardia inh: Giardia lamblia aldolase inhibition | A8B2U2 | purified Giardia FBPA | Potency, µM (titrated, usually from 59.6 µM), for the others: at the top dose activity, negative = inhibition, usual class: inhibitors | hit rate 0.71% among 290,000 | AID 2451; note: potency is the fitted concentration of half-maximal effect; % is set by controls: 0 for no effect and ±100 for the full control effect; nearly all actives have a fitted effect of over 55% in size
Target sequence (A8B2U2 whole entry, looked up): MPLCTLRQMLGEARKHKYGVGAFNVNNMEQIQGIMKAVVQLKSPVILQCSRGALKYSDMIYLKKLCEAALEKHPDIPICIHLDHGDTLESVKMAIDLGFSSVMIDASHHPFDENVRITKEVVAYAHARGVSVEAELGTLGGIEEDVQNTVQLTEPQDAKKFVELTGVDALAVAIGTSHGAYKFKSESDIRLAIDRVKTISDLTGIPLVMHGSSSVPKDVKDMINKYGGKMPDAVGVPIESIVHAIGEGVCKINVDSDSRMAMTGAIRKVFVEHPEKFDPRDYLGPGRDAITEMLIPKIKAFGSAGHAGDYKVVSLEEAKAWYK
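40 nM FBPA preincubated 10 min at RT with compound (up to 57.5 uM final), then substrate plus GAPDH/TPI/NAD/arsenate coupling and diaphorase/resazurin added. Fluorescence read after 20 min at RT, 525/598 nm.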
Cycloheximide cs: affects cycloheximide protein synthesis inhibition readout, counter-screen. cell reporter, cycloheximide protein synthesis inhibition counterscreen. max response, %. hit rate 12% among 300,000; in the data active = max response mostly above about 13%, no sharp cut-off; inactive = mostly below about 14%; note: read at 38.3 µM for the half of the compounds with a filed dose; 0% is about no effect
Shiga toxin inh: blocks Shiga toxin action in Vero cells; Vero cells, Shiga toxin protein synthesis inhibition reporter; inhibition, % at 38.7 µM; hit rate 9.2% among 290,000; AID 2315; in the data active = inhibition mostly above about 28%, no sharp cut-off; inactive = mostly below about 43%; note: 0% is about no effect
Sm TGR block: blocks Schistosoma mansoni thioredoxin glutathione reductase. Potency, µM (top dose mostly 114 µM), for inactives: at the top dose activity change, negative = inhibition, actives largely listed as inhibitors. purified TGR, DTNB reduction, TNB absorbance 405 nm. Q962Y6. hit rate 3% among 360,000; note: potency is the fitted concentration of half-maximal effect; % is set by controls: 0 for no effect and ±100 for the full control effect; nearly all actives have a fitted effect of over 60% in size
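First, TGR (20 nM dispensed) and NADPH were mixed with compound. Second, a 15 min room-temperature incubation followed. Third, further NADPH and then DTNB were added to start the reaction. Finally, TNB absorbance was monitored kinetically.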
The depositor's hits bear a star; i = inactive; ? = inconclusive; . = not tested or not shown; [ ] = another dose, or the depositor's remark. Unless noted, calls come from the whole dose curve; as a rule, active = well fitted curve in the direction sought with a large enough effect; inconclusive = small, poorly fitted or top-dose-only effect, or another doubt; inactive = no such curve, though single readings can be large; an effect the other way counts as inactive or inconclusive.

SMILES	LmPK inh	TbPYK inhibitor	FBPA Giardia inh	Cycloheximide cs	Shiga toxin inh	Sm TGR block
CC(C)C(C(=O)O)N1C(=O)/C(=C/c2ccc(Br)cc2)SC1=S (stereo not drawn)	.	.	7%	27*	21*	.
CCCCC(CC)C/C=C1\CC(C(=O)OCC)Oc2ccccc21 (stereo not drawn) (tested in a mixture with another compound)	.	.	-2%[89.2 µM]	10	i	.
CCN(CC)c1cc2c(c3c1ccn3C)C1CCC2C1 (stereo not drawn)	.	2%	.	.	.	.
COc1ccc2oc(=O)c(-c3nc4ccccc4o3)cc2c1	-11%	8%	0%	25*	66*	-13%
O=C(Nc1ccc(N2CCOCC2)cc1)c1ccc([N+](=O)[O-])o1	?	-13%	3%	37*	59*	?
CCOc1ccc(-c2c(=O)n(OCC)c3ccccc3[n+]2[O-])cc1	-8%	-3%	-7%	24*	26	-6%
O=C(CNCc1ccc(Cl)cc1)Nc1ccc2c(c1)OCCO2	-4%	-4%	?	20	28	0%
O=C(Cn1c(SCC(=O)Nc2ccc(F)cc2)nc2ccccc21)NCc1ccc(Cl)cc1	.	7%	.	.	.	7%
CCC1CCCCN1C(=O)CCCOc1ccccc1 (stereo not drawn)	7%	?	1%	44*	47	-9%
Cc1cc(NC(=O)COC(=O)c2cc(S(=O)(=O)N(C)C)ccc2Cl)no1	.	-6%	.	.	.	-3%
COCC1CCN(C(=O)c2cc(COc3ccc(F)cc3Cl)on2)C1 (stereo not drawn)	.	-1%	.	.	.	.
CC(C)c1cnc2c(c1SCC(=O)Nc1ccccc1C(F)(F)F)c(=O)n(C)c(=O)n2C	.	?	.	.	.	-1%
CC1CC(C)CN(C(=S)Nc2ccc(SC(F)F)cc2)C1 (stereo not drawn)	2%	4%	-1%	-3	-11	-15%
CC(C)C1Cc2c(C#N)c(N)sc(=S)c2CO1 (stereo not drawn)	14%	-13%	?	-5	-14	10µM*
CSc1nc(=S)n(-c2ccc([N+](=O)[O-])cc2)c(C)c1C(C)=O	-6%	3%	-7%	5	-2	9%
COc1cccc(/C=N/Nc2nc(Nc3ccc([N+](=O)[O-])cc3)nc(N3CCCC3)n2)c1O	5%	-1%	-16%	11	28	2%
O=C(NCCSCc1ccco1)Nc1ccc(Cl)cc1	1%	-2%	-14%	29*	101*	-18%
CCCSc1nnc(NC(=O)Nc2ccccc2)s1	-2%	27%	2%	19*	21	-25%
N#Cc1ccccc1S(=O)(=O)N1CCN(CC(O)CN2CCOCC2)CC1 (stereo not drawn)	.	-1%	.	.	.	-16%
CN1CCN(c2nc(-c3ccc(Br)cc3)nnc2-c2ccccc2)CC1	1%	-1%	-7%	22*	11	9%
CC(=O)Nc1ccc(/C=C2\CCc3ccccc3C2=O)cc1	2%	1%	-8%	23	-4	-23%
Cc1ccc(S(=O)(=O)N2C[C@]3(O)C[C@@H]4C(=O)N(c5ccccc5)C(=O)[C@@H]4C[C@]3(OC(=O)NCc3ccccc3)C2)cc1	.	1%	.	.	.	.
Oc1ccc(/C=C/c2ccc3cccc(O)c3n2)cc1Br	2%	3%	10%	50*	68*	-29%
CC1CCCN(CC(=O)Nc2ccc(S(=O)(=O)N3C(C)CCCC3C)cc2)C1 (stereo not drawn)	.	-1%	.	.	.	.
COc1ccc(/C=N/NC(=O)/C(=C/c2ccccc2)CCO)cc1	1%	-4%	4%	12*	13	-1%
SMILES	LmPK inh	TbPYK inhibitor	FBPA Giardia inh	Cycloheximide cs	Shiga toxin inh	Sm TGR block
CCCc1cc(C(=O)NNC(=S)Nc2cccc(C)c2)cs1	-11%	3%	24%	31*	40*	8%
O[C@@H](CNC[C@H](O)[C@H]1CCc2cc(F)ccc2O1)[C@@H]1CCc2cc(F)ccc2O1	.	0%	.	.	.	.
C=CCn1c(O)c(N=Nc2ccccc2)c2ccccc21	-5%	-17%	15%	-3	-3	40µM*
COCCNC(=S)N1CCC(C(=O)c2ccc3c(c2)OCCO3)CC1	-4%	-2%	4%	46*	74	3%
O=C1COc2ccc(C(=O)COC(=O)Cc3ccsc3)cc2N1	-3%	2%	5%	11*	21	0%
CCCCCCCC1=CC2=C(Cl)C(=O)C(C)(OC(C)=O)C(=O)C2=CO1 (stereo not drawn)	.	.	-10%	.	.	.
Clc1ccc(Cn2ccc(C3CC3)n2)cc1	8%	9%	1%	31*	66*	7%
O=C(COc1ccccc1)N1CCN(C(=O)c2ccc([N+](=O)[O-])cc2)CC1	?	-8%	-4%	48*	36	8%
CC(O)c1nc(C(C)O)n(CC(=O)c2ccccc2)n1 (stereo not drawn)	.	1%	.	.	.	45µM*
COCCCNC(=O)CCc1nnc(Cc2ccc(-c3ccccc3)cc2)o1	-2%	-1%	0%	0	1	-12%
COc1ccc(NC(=O)CC(=O)Nc2ccc(OC)cc2)cc1	.	-1%	.	.	.	.
Cn1c(NCc2cccnc2)nc2cc(-c3cccc(C(F)(F)F)c3)sc2c1=O	.	-1%	.	.	.	.
CCc1nc2ccc(C(=O)NCc3cccs3)cn2c1N(CC)CCN(C)C	.	-3%	.	.	.	.
CCOc1cc(/C=C2\N=C(C)OC2=O)cc(Br)c1OCCc1ccccc1	11%	-3%	1%	10	-3	-13%
COC(=O)c1ccc(/C=N/Nc2nc(-c3ccc(Cl)cc3Cl)cs2)cc1	1%	.	3%	-2	17	.
COCCN1Cc2cc(=O)n3c([nH]c4ccccc43)c2C1=N	5%[11.5 µM]	0%	-18%	22*	39	12%
CN(C(=O)c1cccc(NC(=O)Cc2ccc(NC(=O)C3CCN(S(=O)(=O)c4cccc([N+](=O)[O-])c4)CC3)cc2)c1)C1CCCCC1	.	1%	.	.	.	.
CCn1cc(SCC(=O)N2CCOCC2)c2ccccc21	1%	-14%	-1%	30*	68*	-7%
CCc1ccc(S(=O)(=O)NC(=S)Nc2ccccc2)cc1	3%	-5%	-6%	7	-7	-4%
c1ccc(CSC2=NCCS2)cc1	-2%	-4%	11%	29	120*	-4%
C/C(=C\CNc1ncnc2c1ncn2[C@@H]1O[C@H](CO)[C@@H](O)[C@H]1O)CO	.	.	0%	6	16	.
CNC(=O)COC(=O)c1cc(-c2ccco2)nc2ccccc12	-10%	-1%	?	-2	11	2.8µM*
O=C(COC(=O)c1ccccc1Cl)NCCC1=CCCCC1	-4%	2%	2%	31*	83*	19%
N#Cc1nc(-c2ccc(Cl)cc2)oc1NCc1ccco1	0%	-10%	0%	28*	91*	-23%
CCOC(=O)c1cc(C#N)c(Oc2cccc(C(F)(F)F)c2)nc1-c1ccccc1	3%	-10%	-8%	0	25	-12%
OCCCNc1ncnc2c1cnn2-c1ccc(Cl)cc1	-4%	5%	-2%	52*	75*	0%
CC1(C(=O)NS(=O)(=O)c2ccccc2Cl)CCN1C(=O)C1(c2ccc(Cl)cc2)CCC1 (stereo not drawn)	.	0%	.	.	.	.
c1ccc2[nH]c(CSc3nccs3)nc2c1	-14%	8%	-23%	23*	75*	0%
